Data from PubChem BioAssay (NCI).
This is part of a sample that, as a whole, favours compounds with a hit. Of some 83,000 tested, about 20% had one in any assay.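 For each line, cells grew in 96-well plates with the test compound present at a single concentration for 48 hours.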 Calls of active or inactive are those of the source. The calls were made as follows: active = growth percent below 10; inactive = the rest.

Tests used:
Experiment in all cases: NCI-60 one-dose screen, 48 h (100 = growth as untreated, 0 = no growth, -100 = all killed)
Conditions in all cases: 10 µM unless noted
[1] = tested on: NCI-H23 lung
[2] = tested on: NCI-H226 lung
[3] = tested on: NCI-H322M lung
[4] = tested on: HOP-62 NSCLC
[5] = tested on: NCI-H460 lung
[6] = tested on: HOP-92 NSCLC
[7] = tested on: NCI-H522 lung
[8] = tested on: A549/ATCC NSCLC
[9] = tested on: 786-0 renal
[10] = tested on: COLO 205 colon

Measured: growth

COC(=O)/C=C1\S/C(=N\Nc2ccc([N+](=O)[O-])cc2[N+](=O)[O-])N(C2CCCCC2)C1=O
active: [6] 8.36%
inactive: [1] 60% | [2] 80.7% | [3] 99.3% | [4] 86.8% | [5] 35.1% | [7] 43.6% | [8] 87.6% | [9] 61.1% | [10] 42.5%

NC(=O)Nc1ccc2ncnc(Nc3ccc(Cl)cc3)c2c1
inactive: [1] 100% | [2] 99.8% | [3] 18% | [4] 86.2% | [5] 87.9% | [6] 74.2% | [7] 66.2% | [8] 72.5% | [9] 85.9% | [10] 101%

O=C(O)c1cn(C2CC2)c2cc(N3CCN(C(=O)Nc4nc(-c5ccccc5)cs4)CC3)c(F)cc2c1=O
active: [1] 9.06% | [5] 5.5% | [6] -21.5% | [7] -2.04% | [8] 7.93%
inactive: [2] 46.8% | [3] 31.4% | [4] 26% | [9] 22.5% | [10] 51%

COc1cc(C2CC(c3cccc(Br)c3)=NN2C(C)=O)cc(OC)c1OC (stereo not given)
inactive: [1] 24.8% | [2] 28% | [3] 33% | [4] 43.7% | [6] 78.3% | [8] 29.1% | [9] 40.7%
active: [5] 9.31% | [7] -13.8% | [10] 2.52%

CCOC(=O)CC1C(COC(=O)NC)OC(n2cnc3c(NC(=O)Nc4ccccc4)ncnc32)C1O[Si](C)(C)C(C)(C)C (stereo not given)
inactive: [1] 81% | [2] 55.5% | [3] 91.1% | [4] 77.4% | [5] 13.2% | [6] 62.1% | [7] 45.3% | [8] 51.3% | [9] 72.5% | [10] 67.4%

O=C(O)C(c1ccccc1)N1C(=O)CSC1=S (stereo not given)
inactive: [1] 106% | [2] 95.8% | [3] 97.9% | [4] 99.5% | [5] 107% | [6] 111% | [7] 88.2% | [8] 92% | [9] 102% | [10] 108%

Cc1ccc2nc(NC(=O)CSc3nc(Cl)c(C#N)c(-c4ccccc4)n3)sc2c1
inactive: [1] 97.9% | [2] 107% | [3] 101% | [4] 102% | [5] 106% | [6] 95% | [7] 86.9% | [8] 98.6% | [9] 103% | [10] 110%
